# Assay outcomes from PubChem.
# The list is not random: actives were taken first. Their share in the collection is about 0.41%.
# GAA glycogen: inhibitors or activators of human alpha-glucosidase glycogen cleavage; P10253; recombinant GAA, glycogen substrate, Amplex Red glucose oxidase fluorescence; Potency, µM (titrated, usually from 76.4 µM), without a hit: at the highest dose activity change, negative = inhibition, actives largely listed as inhibitors; 0.38% of 300,000 active;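 further: potency means the concentration at half of the fitted maximal effect; 0% = full enzyme reaction and -100% = no-enzyme basal signal; the screen sought inhibitors and activators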
#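 Recombinant enzyme (4 nM final) with compounds titrated up to 77 uM and bovine liver glycogen (30 ug) in citrate pH 5.0, 0.01% Tween-20, 37 C 40 min. Released glucose detected by Amplex Red/glucose oxidase (Ex 573/Em 610); AC50 from Hill fits.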
# N370S GC: inhibits or activates N370S mutant glucocerebrosidase; Potency, µM (series often up to 59.4 µM), inactives show top-dose activity change, negative = inhibition, usual class: inhibitors; 0.092% of 330,000 active; N370S GC spleen homogenate, 4MU-glucoside fluorescence;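 further: potency means the concentration at half of the fitted maximal effect; 0% = full enzyme activity and -100% = no enzyme basal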
# GAA inh: blocks human lysosomal alpha-glucosidase; 0.005% of 200,000 active; Potency, µM (top dose mostly 76.9 µM), for the others: at the highest dose activity change, negative = inhibition, hits mostly inhibitors; purified human GAA, 4-MU-alpha-glucoside fluorescence;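 further: potency means the concentration at half of the fitted maximal effect; plate controls were uninhibited enzyme wells for no effect and no-enzyme background for full effect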
#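 qHTS format, compound range up to 77 uM. Human lysosomal enzyme at 4 nM, 400 uM 4-MU glucoside substrate, pH 5.0, 20 min room temperature; fluorescence after alkaline stop gives activity normalized to controls.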
# GAA spleen mod: inhibitors or activators of human alpha-glucosidase in spleen homogenate; P10253; human spleen homogenate, 4-MU-alpha-glucoside fluorescence; Potency, µM (top dose mostly 79.9 µM), without a hit: at the highest dose activity change, negative = inhibition, hits mostly inhibitors; 0.006% of 240,000 active; AID 2112;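 further: potency means the concentration at half of the fitted maximal effect; 0% = enzyme with vehicle and -100% = no enzyme basal signal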
#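 AC50 values come from Hill-equation fits of concentration-response data, normalized to no-enzyme and full-activity controls. Enzyme source: 1 ug human spleen homogenate; 1 mM fluorogenic 4-MU glucoside, pH 5.0 citrate buffer, 37 C, 40 min.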
# aGal spleen mod: inhibitors or activators of human alpha-galactosidase in spleen homogenate; P06280; human spleen homogenate, 4MU-alpha-Gal fluorescence, 40 min; Potency, µM (doses to about 80 µM), for the others: at the top dose activity change, negative = inhibition, usual class: inhibitors; 0.008% of 240,000 active; AID 2107;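 further: potency means the concentration at half of the fitted maximal effect; 0% = enzyme with vehicle and -100% = no enzyme basal signal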
#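 Human spleen homogenate (1 ug) as enzyme source, 4-methylumbelliferyl-alpha-D-galactopyranoside 1 mM final, citrate/phosphate pH 5.0 with 0.01% Tween-20. Compounds 40 min at 37C, NaOH/glycine stop; fluorescence Ex 365/Em 440, Hill-fit AC50.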
# GLA inh pH 4.5: blocks human alpha-galactosidase A at pH 4.5; 230,000 tested, under 10 active; activity change, negative = inhibition, % at 105 µM; AID 1467; P06280; purified enzyme, 4-MU-alpha-Gal fluorescence, pH 4.5;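 further: 0% = full activity with enzyme and -100% = basal without enzyme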
# Target sequence (P06280 whole entry, looked up): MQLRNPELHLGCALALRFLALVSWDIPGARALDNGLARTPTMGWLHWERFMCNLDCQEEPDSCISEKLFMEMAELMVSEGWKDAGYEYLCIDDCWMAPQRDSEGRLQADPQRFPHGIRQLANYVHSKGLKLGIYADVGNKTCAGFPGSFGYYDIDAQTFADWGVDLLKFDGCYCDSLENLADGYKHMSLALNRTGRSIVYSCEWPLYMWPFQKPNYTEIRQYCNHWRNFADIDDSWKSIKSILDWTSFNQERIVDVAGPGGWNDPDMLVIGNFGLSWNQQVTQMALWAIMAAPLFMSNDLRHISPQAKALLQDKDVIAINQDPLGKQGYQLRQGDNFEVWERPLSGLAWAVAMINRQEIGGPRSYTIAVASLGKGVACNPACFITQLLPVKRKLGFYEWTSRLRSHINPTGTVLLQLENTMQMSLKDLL
# Starred values were filed as active, the others as inactive; u = inconclusive; x = not tested or not shown; ! = not active in a repeat; [ ] = another dose, or the depositor's remark. The call rests on the fitted dose curve; in most records, active means well fitted curve in the direction sought with a large enough effect; inconclusive means small, poorly fitted or top-dose-only effect, or another doubt; inactive means no such curve, though single readings can be large; an effect the other way counts as inactive or inconclusive.
SMILES,GAA glycogen,N370S GC,GAA inh,GAA spleen mod,aGal spleen mod,GLA inh pH 4.5
CCOC(=O)C1=C(c2ccccc2)NC(N)=NC1c1ccc(OCc2ccc(C(=O)OC)cc2)cc1 (stereo not drawn),-7%,11µM*,x,-16%,8%,-9
CCOC(=O)C1CCN(S(=O)(=O)c2ccc3c(c2)NC(=O)C(C)S3)CC1 (stereo not drawn),0%[76.3 µM],-1%,x,x,x,x
COc1ccc(C2=Nn3c(nnc3-c3cccc(OC)c3OC)SC2)cc1,x,-6%,x,2%,1%,x
CN1CCN(Cc2nc3ccccc3c(=O)n2Cc2nc(-c3cccc([N+](=O)[O-])c3)cs2)CC1,15%,6%,-1%,-5%,-7%,8
C#CCOCCOCCOCCNc1nc(N2CCN(C(=O)CCCCCCCCCCNC(=O)Cn3cc(C[C@@H](C)O)nn3)CC2)nc(N2CCN(C(=O)CCCCCCCCCCNC(=O)[C@H](CCCCN)n3cc(C[C@@H](C)CC)nn3)CC2)n1,x,22µM*,x,x,x,x
COC1/C=C/OC2(C)Oc3c(C)c(O)c4c(O)c(c(/C=N/N5CCN(C)CC5)c(O)c4c3C2=O)NC(=O)/C(C)=C/C=C/C(C)C(O)C(C)C(O)C(C)C(OC(C)=O)C1C (stereo not drawn),x,-18%,x,8%,7%,-13
O=C(CSc1cn(CCNC(=O)c2ccccc2F)c2ccccc12)Nc1ccc2c(c1)OCCO2,8%[76.3 µM],x,x,x,x,x
COc1cc(CNc2ccc3c(c2)CCC3)cc(OC)c1O,25µM*,2%,5%,-17%,-10%,3
CCn1cc(S(=O)(=O)c2ccc(C)cc2C)c(=O)c2cc(F)c(N3CCCCC3)cc21,7%[76.3 µM],x,x,x,x,x
NC(=S)NNC(N)=S,x,-1%,x,-8%,-1%,x
CC1OC(OCC2OC(Oc3c(-c4ccc(O)cc4)oc4cc(O)cc(O)c4c3=O)C(O)C(O)C2O)C(O)C(O)C1O (stereo not drawn),u,-15%,x,-1%,-11%,-3
Cc1cc(O)c(N)c(C)c1Cl,8.9µM*,-5%,0%,3%,1%,4[21.1 µM]
COc1cc(-c2oc3cc(O)cc(O)c3c(=O)c2O[C@@H]2O[C@H](CO)[C@@H](O)[C@H](O)[C@H]2O)ccc1O,x,-4%,x,-1%,3%,x
Cc1nc2nc(CNC(=O)OC(C)(C)C)nn2c(C)c1CCC(=O)NCc1ccccc1Cl,18%[76.3 µM],x,x,x,x,x
COc1cc(/C=C2/NC(=O)N(Cc3ccccc3F)C2=O)ccc1O,22µM*,-3%,-6%,0%,-5%,0
COc1ccccc1NC(=O)c1cc2c(=O)oc3ccc(C)cc3c2s1,-3%[76.3 µM],x,x,x,x,x
O=C1CC(N2CCN(c3ccc(O)cc3)CC2)C(=O)N1Cc1cccs1 (stereo not drawn),6.3µM*,-6%,-3%,-11%,9%,-2
Oc1ccccc1Nc1nc(NCC2CCCO2)c2ccccc2n1 (stereo not drawn),8.8µM*,u,u,1%,4%,-9
Cc1n[nH]c(C)c1S(=O)(=O)N1CCCC(C(=O)Nc2ccc(Cl)cc2)C1 (stereo not drawn),-8%[76.3 µM],x,x,x,x,x
CCOC(=O)C1CCN(c2nc3ccccc3nc2C(C#N)C(=O)NCCc2ccccc2)CC1 (stereo not drawn),14µM*,-14%,-5%[15.4 µM],-10%,-13%,x
O=C(COc1ccc(Cl)cc1Cl)Nc1ccc(C(=O)OC2CCCCC2)cc1,-12%[76.3 µM],x,x,x,x,x
COCCNc1ncnc2ccc(-c3ccccc3C(F)(F)F)cc12,x,-9%,x,7%,0%,x
Oc1ccc(NC(=S)Nc2ccccc2)cc1,11µM*!,u,3%,-2%,2%,22
COc1ccc(OC)c(-c2cc(C(=O)Nc3cccc(Cl)c3C)no2)c1,-9%[76.3 µM],x,x,x,x,x
O=C(N/N=C/C1CCCCC1)c1cc(Cl)ccc1O,35µM*,2%,-18%,-5%,-2%,4
COc1ccc(S(=O)(=O)Nc2cc(S(=O)(=O)c3ccccc3)c(O)cc2C)cc1,1%,5%,x,x,x,x
